Test results: PubChem BioAssay (EPA / NIEHS)
Results filed as inconclusive are left out. Activity calls are given as the source filed them. The calls were made as follows, unless noted: active = hit-call score of the fitted dose curve at least 0.9, where 1 is the maximum; inconclusive = response in the unintended direction; inactive = score below 0.9.

Assays:
[1] = read-out: Cytochrome P450 2C9 (Homo sapiens) (UniProt P11712); test: CLD_CYP2C9_24hr: CellzDirect (CLD) Gene Expression Assay for xenobiotic metabolism (CYP2C9) at 24 hours (AID 2283688)
How it was run: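 Primary human hepatocytes from two donor preparations, dosed daily for two days at multiple concentrations; vehicle 0.2% DMSO. CYP2C9 mRNA induction at 24 h measured by qNPA chemiluminescence relative to DMSO; cytotoxicity annotated from morphology.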

[2] = read-out: organic anion transporter (SLCO1B1), SLCO1B1 (gene 10599); test: CLD_SLCO1B1_24hr: CellzDirect (CLD) Gene Expression Assay for organic anion transporter (SLCO1B1) at 24 hours (AID 2283690)
How it was run: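 Primary human hepatocytes (two donor preparations) dosed daily for two days with chemicals at multiple concentrations, 0.2% DMSO vehicle. SLCO1B1 mRNA at 24 h measured by qNPA chemiluminescence; induction fitted relative to DMSO.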

[3] = read-out: alkyl and aryl transferase (GSTA2), GSTA2 (gene 2939); test: CLD_GSTA2_24hr: CellzDirect (CLD) Gene Expression Assay for alkyl and aryl transferase (GSTA2) at 24 hours (AID 2283693)
How it was run: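 Primary human hepatocytes (two donor preparations) dosed daily for two days with chemicals at multiple concentrations (vehicle 0.2% DMSO); GSTA2 mRNA at 24 h measured by qNPA chemiluminescence, gain-of-signal versus DMSO.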

[4] = read-out: ABC Transporter (ABCB11), ABCB11 (gene 8647); test: CLD_ABCB11_48hr: CellzDirect (CLD) Gene Expression Assay for ABC Transporter (ABCB11) at 48 hours (AID 2283697)
How it was run: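 Primary human hepatocytes from two donor preparations dosed daily for two days at multiple concentrations; 0.2% DMSO vehicle. ABCB11 mRNA at 48 h by quantitative nuclease protection assay, chemiluminescence; fitted for induction versus DMSO.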

[5] = read-out: Cytochrome P450 2C19 (Homo sapiens) (UniProt P33261); test: CLD_CYP2C19_48hr: CellzDirect (CLD) Gene Expression Assay for xenobiotic metabolism (CYP2C19) at 48 hours (AID 2283700);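 also: fitted upward so actives raise CYP2C19 mRNA above the 0.2% DMSO vehicle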
How it was run: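 Primary human hepatocytes (two donor preparations) dosed daily for two days, harvested at 48 h; CYP2C19 mRNA induction measured by qNPA chemiluminescence. Gain-of-signal fitted relative to 0.2% DMSO vehicle as baseline.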

[6] = read-out: ABC Transporter (ABCB1), ABCB1 (gene 5243); test: CLD_ABCB1_48hr: CellzDirect (CLD) Gene Expression Assay for ABC Transporter (ABCB1) at 48 hours (AID 2283695);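 as to AC50: potency for induction meaning increase of mRNA over DMSO vehicle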
How it was run: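 Primary human hepatocytes from two donor preparations dosed daily on two consecutive days with 0.2% DMSO vehicle. Harvest at 48 h. ABCB1 mRNA quantified by qNPA with chemiluminescence and fitted for gain of signal versus DMSO.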

[7] = read-out: glucuronosyltransferase (UGT1A1), UGT1A1 (gene 54658); test: CLD_UGT1A1_24hr: CellzDirect (CLD) Gene Expression Assay for glucuronosyltransferase (UGT1A1) at 24 hours (AID 2283696)
How it was run: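 Primary human hepatocytes from two donor preparations were dosed (0.2% DMSO vehicle) and harvested at 24 h; UGT1A1 mRNA induction was quantified by chemiluminescent qNPA, fitted as gain relative to DMSO.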

[8] = read-out: Cytochrome P450 2C9 (Homo sapiens) (UniProt P11712); test: CLD_CYP2C9_48hr: CellzDirect (CLD) Gene Expression Assay for xenobiotic metabolism (CYP2C9) at 48 hours (AID 2283701; active = hit-call score of the fitted dose curve at least 0.9, where 1 is the maximum; inactive = score below 0.9)
How it was run: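 Primary human hepatocytes (two donor preparations) dosed daily for two days with test chemicals, 0.2% DMSO vehicle; harvested at 48 h. mRNA induction quantified by qNPA chemiluminescence, fitted for gain of signal against DMSO baseline; cytotoxicity annotated from phase-contrast morphology.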

[9] = read-out: Cytochrome P450 3A4 (Homo sapiens) (UniProt P08684); test: CLD_CYP3A4_48hr: CellzDirect (CLD) Gene Expression Assay for xenobiotic metabolism (CYP3A4) at 48 hours (AID 2283698)
How it was run: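 Primary human hepatocytes from two donor preparations dosed daily for two days with multiple chemical concentrations, 0.2% DMSO vehicle. CYP3A4 mRNA at 48 h by quantitative nuclease protection assay, chemiluminescence, positive fit versus DMSO; cytotoxicity flagged morphologically.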

[10] = read-out: Cytochrome P450 2B6 (Homo sapiens) (UniProt P20813); test: CLD_CYP2B6_48hr: CellzDirect (CLD) Gene Expression Assay for xenobiotic metabolism (CYP2B6) at 48 hours (AID 2283699);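 also: actives raise transcript level above DMSO so potency reflects induction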
How it was run: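 Primary human hepatocytes dosed daily for two days over multiple concentrations, 0.2% DMSO vehicle; CYP2B6 mRNA quantified at 48 h by qNPA chemiluminescence. Induction fitted as gain of signal versus DMSO; cytotoxicity annotated by morphology.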

Measured: AC50

Chain of Cytochrome P450 2C19 (Homo sapiens) (P33261 whole entry, looked up): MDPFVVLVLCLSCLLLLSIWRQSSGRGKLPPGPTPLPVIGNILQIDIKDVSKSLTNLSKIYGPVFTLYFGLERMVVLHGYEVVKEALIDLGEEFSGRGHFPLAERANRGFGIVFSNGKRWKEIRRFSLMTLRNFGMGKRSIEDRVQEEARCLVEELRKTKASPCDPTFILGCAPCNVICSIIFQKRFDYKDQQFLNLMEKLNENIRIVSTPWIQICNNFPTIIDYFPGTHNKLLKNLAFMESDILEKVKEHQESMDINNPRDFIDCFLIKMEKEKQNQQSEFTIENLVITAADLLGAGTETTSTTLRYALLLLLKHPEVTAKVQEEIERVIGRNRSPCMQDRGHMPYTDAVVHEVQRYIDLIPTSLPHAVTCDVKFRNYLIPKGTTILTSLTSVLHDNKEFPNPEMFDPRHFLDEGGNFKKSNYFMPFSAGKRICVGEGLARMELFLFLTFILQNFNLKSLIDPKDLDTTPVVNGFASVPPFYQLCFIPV
Chain of Cytochrome P450 3A4 (Homo sapiens) (P08684 whole entry, looked up): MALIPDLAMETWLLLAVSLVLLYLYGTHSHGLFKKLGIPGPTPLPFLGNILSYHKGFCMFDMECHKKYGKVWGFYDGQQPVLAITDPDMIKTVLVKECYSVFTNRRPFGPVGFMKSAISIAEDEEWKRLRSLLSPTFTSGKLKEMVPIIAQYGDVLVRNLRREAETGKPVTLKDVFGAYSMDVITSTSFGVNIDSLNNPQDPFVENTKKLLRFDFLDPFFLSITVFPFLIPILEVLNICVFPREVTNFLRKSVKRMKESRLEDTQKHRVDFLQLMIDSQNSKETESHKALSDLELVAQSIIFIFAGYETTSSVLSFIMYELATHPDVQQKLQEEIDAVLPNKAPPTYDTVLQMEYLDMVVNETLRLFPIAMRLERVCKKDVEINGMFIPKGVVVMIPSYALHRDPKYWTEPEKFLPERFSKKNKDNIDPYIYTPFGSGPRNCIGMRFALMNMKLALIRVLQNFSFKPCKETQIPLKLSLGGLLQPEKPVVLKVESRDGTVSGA

Oc1ccc(Cl)cc1Cc1ccccc1
inactive: [1] | [2] | [3] | [4] | [5]

O=C(O)CCCOc1ccc(Cl)cc1Cl
inactive: [1] | [6] | [7] | [5] | [8]

CCC(C)(NC(=O)c1cc(Cl)c(C)c(Cl)c1)C(=O)CCl (stereo not given)
active: [9] 2.52 µM
inactive: [1] | [3] | [6] | [8]

CCOCN(C(=O)CCl)c1c(C)cccc1CC
active: [9] 2.16 µM
inactive: [1] | [2] | [3] | [6] | [4]

O=S(=O)(O)C(F)(F)C(F)(F)C(F)(F)C(F)(F)C(F)(F)C(F)(F)C(F)(F)C(F)(F)F
inactive: [1] | [3] | [6] | [9]

CCCN(CCC)c1c([N+](=O)[O-])cc(C(F)(F)F)cc1[N+](=O)[O-]
inactive: [1] | [3] | [6] | [4] | [8]
active: [9] 8.57 µM

CNC(=O)Oc1cccc(N=CN(C)C)c1
inactive: [1] | [3] | [6] | [7]

OCCOc1ccccc1
inactive: [1] | [2] | [3] | [5]

CCOc1nc(NC)nc(NC(=O)NS(=O)(=O)c2ccccc2C(=O)OC)n1
inactive: [1] | [6] | [4] | [9] | [8]

C[C@H]1[C@H](c2ccc(Cl)cc2)SC(=O)N1C(=O)NC1CCCCC1
active: [6] 35.5 µM | [9] 1.97 µM
inactive: [1] | [3] | [7] | [5] | [8]

Clc1ccccc1-c1nnc(-c2ccccc2Cl)nn1
active: [9] 6.89 µM
inactive: [1] | [3] | [4] | [8]

COP(=S)(OC)Oc1ccc([N+](=O)[O-])cc1
active: [9] 8.47 µM
inactive: [1] | [2] | [6] | [4] | [8]

COc1cc(OC)nc(NC(=O)NS(=O)(=O)c2cc(NC=O)ccc2C(=O)N(C)C)n1
inactive: [1] | [2] | [3] | [6] | [4] | [8]

O=[N+]([O-])c1c(Cl)c(Cl)c(Cl)c(Cl)c1Cl
active: [9] 3.39 µM
inactive: [1] | [3] | [8]

COC(=O)c1ccccc1S(=O)(=O)NC(=O)N(C)c1nc(C)nc(OC)n1
inactive: [1] | [2] | [3] | [4] | [10] | [8]

CC(C)(C)C(O)C(Oc1ccc(Cl)cc1)n1cncn1 (stereo not given)
inactive: [1] | [3] | [6] | [5] | [8]

COC(=O)c1ccccc1CS(=O)(=O)NC(=O)Nc1nc(OC)cc(OC)n1
inactive: [1] | [3] | [5] | [8]

C#CCN1C(=O)COc2cc(F)c(N3C(=O)C4=C(CCCC4)C3=O)cc21
inactive: [1] | [3] | [6] | [5] | [8]
active: [9] 4.94 µM

CN1CSC(=S)N(C)C1
inactive: [1] | [2] | [3] | [8]

CC(C)OC(=O)Nc1cccc(Cl)c1
inactive: [1] | [2] | [3] | [5] | [8]
active: [7] 20 µM | [9] 36.3 µM

COc1nn(CSP(=S)(OC)OC)c(=O)s1
inactive: [1]

CNC(=O)/C=C(\C)OP(=O)(OC)OC
active: [9] 1.9 µM
inactive: [1] | [6] | [4] | [5]

O=S1OCC2C(CO1)C1(Cl)C(Cl)=C(Cl)C2(Cl)C1(Cl)Cl (stereo not given)
active: [6] 29.4 µM | [9] 9.22 µM
inactive: [1] | [3] | [5]

CCOC1Oc2ccc(OS(C)(=O)=O)cc2C1(C)C (stereo not given)
active: [9] 5.87 µM
inactive: [1] | [3] | [6] | [8]

CC(C)(C)C(O)/C(=C\c1ccc(Cl)cc1Cl)n1cncn1 (stereo not given)
active: [6] 31.3 µM | [9] 1.9 µM
inactive: [1] | [3] | [8]

O=C(NC(=O)c1c(F)cccc1F)Nc1ccc(OC(F)(F)C(F)OC(F)(F)F)c(Cl)c1 (stereo not given)
inactive: [1] | [3] | [4] | [9] | [5]

O=C(O)COc1ccc(Cl)cc1Cl
inactive: [3] | [6] | [9] | [5]

CC1(c2ccc(Oc3ccccc3)cc2)OC(=O)N(Nc2ccccc2)C1=O (stereo not given)
inactive: [2] | [3] | [6] | [9]

[2H]C1([2H])[n+]2ccccc2-c2cccc[n+]2C1([2H])[2H]
inactive: [2] | [3]

COC(=O)c1ccccc1S(=O)(=O)NC(=O)Nc1nc(C)nc(OC)n1
inactive: [2] | [3] | [6] | [9] | [5]

CCS(=O)(=O)c1cccnc1S(=O)(=O)NC(=O)Nc1nc(OC)cc(OC)n1
inactive: [2] | [3] | [6] | [4]
active: [9] 20 µM
